# Data published in the supplement of paper PMC8728848.
# Shown is part of a subset that was picked to be rich in the strongest signals.
# Key:
# Assay in all cases: glycan array binding signal (z-score within array); higher = stronger binding
# Settings in all cases: glycan notation: IUPAC condensed, linker removed
# [1] = target: Fuc(a1-2)Gal
# Summary of the method: (§1)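 Negative Z-scores can be read as non-binding. The Z-score is calculated within each array and then averaged across arrays of one protein sequence at different concentrations or buffers and across linkers. Arrays, 3228 in all, were curated from the Consortium for Functional Glycomics database and kept only where the protein sequence was available.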
# [2] = target: Fuc(a1-2)Gal(b1-3)GlcNAc(b1-2)Man(a1-3)[Fuc(a1-2)Gal(b1-3)GlcNAc(b1-2)Man(a1-6)]Man(b1-4)GlcNAc(b1-4)GlcNAc
# Summary of the method: as §1
# [3] = target: Fuc(a1-2)Gal(b1-3)GlcNAc(b1-3)[Neu5Ac(a2-6)Gal(b1-4)GlcNAc(b1-6)]Gal(b1-4)Glc
# Summary of the method: as §1
# [4] = target: Fuc(a1-2)Gal(b1-4)Glc6S
# Summary of the method: as §1
# [5] = target: Fuc(a1-2)Gal(b1-4)GlcNAc
# Summary of the method: as §1
# [6] = target: Fuc(a1-2)[Gal(a1-3)]Gal
# Summary of the method: as §1
# [7] = target: Fuc(a1-2)[Gal(a1-3)]Gal(b1-3)GlcNAc(b1-2)Man(a1-3)[Fuc(a1-2)[Gal(a1-3)]Gal(b1-3)GlcNAc(b1-2)Man(a1-6)]Man(b1-4)GlcNAc(b1-4)[Fuc(a1-6)]GlcNAc
# Summary of the method: as §1
# [8] = target: Fuc(a1-2)[Gal(a1-3)]Gal(b1-4)GlcNAc
# Summary of the method: as §1
# [9] = target: Fuc(a1-2)[GalNAc(a1-3)]Gal(b1-4)GlcNAc(b1-2)Man(a1-3)[Fuc(a1-2)[GalNAc(a1-3)]Gal(b1-4)GlcNAc(b1-2)Man(a1-6)]Man(b1-4)GlcNAc(b1-4)GlcNAc
# Summary of the method: as §1
# [10] = target: Fuc(a1-2)[GalNAc(b1-3)]Gal
# Summary of the method: as §1
# [11] = target: Fuc(a1-3)[Gal(b1-4)]Glc6S
# Summary of the method: as §1
# [12] = target: Fuc(a1-3)[Gal(b1-4)]GlcNAc(b1-3)Gal(b1-3)[Fuc(a1-4)]GlcNAc
# Summary of the method: as §1
# [13] = target: Fuc(a1-4)GlcNAc
# Summary of the method: as §1
# [14] = target: Gal(a1-3)Gal(b1-4)GlcNAc(b1-2)Man(a1-3)[Gal(a1-3)Gal(b1-4)GlcNAc(b1-2)Man(a1-6)]Man(b1-4)GlcNAc(b1-4)GlcNAc
# Summary of the method: as §1
# [15] = target: Gal(a1-3)GalNAc
# Summary of the method: as §1
# [16] = target: Gal(a1-4)Gal(b1-3)GlcNAc(b1-2)Man(a1-3)[Gal(a1-4)Gal(b1-3)GlcNAc(b1-2)Man(a1-6)]Man(b1-4)GlcNAc(b1-4)GlcNAc
# Summary of the method: as §1
# [17] = target: Gal(a1-4)Gal(b1-4)GlcNAc
# Summary of the method: as §1
# [18] = target: Gal(a1-4)Gal(b1-4)GlcNAc(b1-2)Man(a1-3)[Gal(a1-4)Gal(b1-4)GlcNAc(b1-2)Man(a1-6)]Man(b1-4)GlcNAc(b1-4)GlcNAc
# Summary of the method: as §1
# [19] = target: Gal(a1-4)GlcNAc
# Summary of the method: as §1
# [20] = target: Gal(b1-3)GlcNAc(b1-2)Man(a1-3)[Gal(b1-3)GlcNAc(b1-2)Man(a1-6)]Man(b1-4)GlcNAc(b1-4)GlcNAc
# Summary of the method: as §1
# [21] = target: Gal(b1-3)GlcNAc(b1-2)Man(a1-3)[Gal(b1-3)GlcNAc(b1-2)Man(a1-6)]Man(b1-4)GlcNAc(b1-4)[Fuc(a1-6)]GlcNAc
# Summary of the method: as §1
# [22] = target: Gal(b1-3)GlcNAc(b1-2)Man(a1-3)[GlcNAc(b1-4)][Gal(b1-3)GlcNAc(b1-2)Man(a1-6)]Man(b1-4)GlcNAc(b1-4)GlcNAc
# Summary of the method: as §1
# [23] = target: Gal(b1-3)GlcNAc(b1-2)[Gal(b1-3)GlcNAc(b1-6)]Man(a1-6)[Gal(b1-3)GlcNAc(b1-2)Man(a1-3)]Man(b1-4)GlcNAc(b1-4)GlcNAc
# Summary of the method: as §1
# [24] = target: Gal(b1-3)GlcNAc(b1-3)Gal(b1-3)GlcNAc
# Summary of the method: as §1
# [25] = target: Gal(b1-3)[Fuc(a1-4)]GlcNAc(b1-3)Gal(b1-4)[Fuc(a1-3)]GlcNAc
# Summary of the method: as §1
# [26] = target: Gal(b1-4)GlcNAc(a1-6)Gal(b1-4)GlcNAc
# Summary of the method: as §1
# [27] = target: Gal(b1-4)GlcNAc(b1-2)Man(a1-3)Man(b1-4)GlcNAc(b1-4)GlcNAc
# Summary of the method: as §1
# [28] = target: Gal(b1-4)GlcNAc(b1-2)Man(a1-3)[GlcNAc(b1-2)Man(a1-6)]Man(b1-4)GlcNAc(b1-4)GlcNAc
# Summary of the method: as §1
# [29] = target: Gal(b1-4)GlcNAc(b1-3)Gal(b1-4)GlcNAc(b1-2)Man(a1-3)[Gal(b1-4)GlcNAc(b1-3)Gal(b1-4)GlcNAc(b1-2)Man(a1-6)]Man(b1-4)GlcNAc(b1-4)[Fuc(a1-6)]GlcNAc
# Summary of the method: as §1
# [30] = target: Gal(b1-4)GlcNAc(b1-3)Gal(b1-4)GlcNAc(b1-3)Gal(b1-4)GlcNAc(b1-3)Gal(b1-4)GlcNAc(b1-2)[Gal(b1-4)GlcNAc(b1-3)Gal(b1-4)GlcNAc(b1-3)Gal(b1-4)GlcNAc(b1-3)Gal(b1-4)GlcNAc(b1-6)]Man(a1-6)[Gal(b1-4)GlcNAc(b1-3)Gal(b1-4)GlcNAc(b1-3)Gal(b1-4)GlcNAc(b1-3)Gal(b1-4)GlcNAc(b1-2)Man(a1-3)]Man(b1-4)GlcNAc(b1-4)[Fuc(a1-6)]GlcNAc
# Summary of the method: as §1
binder,measurement,setting,value
RBMC1 (Vibrio cholerae) (protein) QQSQRVVTADNLMYLRSGFAIDAIGTTVNNLVGGPVQGTNGGVLRAPIALDQLQSVEVTSGLYNWGGYHIVAIKFTMKDGSSVLLGSTHYASNKKVETYTVPQGKRIKQINVWTGGWLVEGFQFVY,glycan array binding signal (z-score),[1],-0.366
same,glycan array binding signal (z-score),[2],1.37
same,glycan array binding signal (z-score),[3],-0.436
same,glycan array binding signal (z-score),[4],-0.119
same,glycan array binding signal (z-score),[5],-0.362
same,glycan array binding signal (z-score),[6],-0.15
same,glycan array binding signal (z-score),[7],-0.324
same,glycan array binding signal (z-score),[8],-0.311
same,glycan array binding signal (z-score),[9],0.123
same,glycan array binding signal (z-score),[10],-0.299
same,glycan array binding signal (z-score),[11],-0.164
same,glycan array binding signal (z-score),[12],-0.378
same,glycan array binding signal (z-score),[13],-0.041
same,glycan array binding signal (z-score),[14],2.77
same,glycan array binding signal (z-score),[15],-0.237
same,glycan array binding signal (z-score),[16],1.41
same,glycan array binding signal (z-score),[17],-0.178
same,glycan array binding signal (z-score),[18],3.8
same,glycan array binding signal (z-score),[19],-0.353
same,glycan array binding signal (z-score),[20],2.48
same,glycan array binding signal (z-score),[21],0.912
same,glycan array binding signal (z-score),[22],-0.049
same,glycan array binding signal (z-score),[23],-0.266
same,glycan array binding signal (z-score),[24],-0.311
same,glycan array binding signal (z-score),[25],-0.3
same,glycan array binding signal (z-score),[26],-0.36
same,glycan array binding signal (z-score),[27],-0.354
same,glycan array binding signal (z-score),[28],1.72
same,glycan array binding signal (z-score),[29],2.64
same,glycan array binding signal (z-score),[30],-0.194
